Compound activity (PubChem BioAssay)
Sampled rows, rich in hits. Any-hit rate of the full collection: about 7.8%.
VACV mCherry inh = inhibitors of vaccinia virus infection (mCherry reporter signal); AID 720579; Vaccinia virus mCherry reporter infection, fluorescence; Potency, µM (top dose mostly 36.5 µM), for the others: at the top dose activity change, negative = inhibition, hits mostly inhibitors; actives 0.63% (n = 310,000); calls by dose curve; tested in A549 cells; also: potency is read from the fitted curve at half-maximal effect; nearly all actives have a fitted effect of over 35% in size
VACV Venus inh = inhibitors of vaccinia virus (Venus reporter); Vaccinia virus Venus reporter expression, fluorescence; Potency, µM (highest dose often 36.5 µM), for inactives: top-dose activity change, negative = inhibition, most hits filed as inhibitors; actives 0.46% (n = 330,000); AID 720580; calls by dose curve; tested in A549 cells; also: potency is read from the fitted curve at half-maximal effect; nearly all actives have a fitted effect of over 30% in size
LASV entry inh = inhibitors of Lassa virus binding or cell entry; Potency, µM (top dose mostly 37.9 µM), without a hit: at the highest dose activity change, negative = inhibition, most hits filed as inhibitors; actives 1.2% (n = 300,000); Lassa virus pseudotype entry inhibition, cell reporter; calls by dose curve; tested in HEK293 cells; also: potency is read from the fitted curve at half-maximal effect; nearly all actives have a fitted effect of over 50% in size
Marburg entry inh = inhibitors of Marburg virus binding or cell entry; Marburg virus pseudotyped entry inhibition, cell reporter; Potency, µM (highest dose often 37.8 µM), inactives show top-dose activity change, negative = inhibition, most hits filed as inhibitors; actives 1.8% (n = 300,000); AID 540276; calls by dose curve; tested in HEK293 cells; also: potency is read from the fitted curve at half-maximal effect
HCMV antiviral = inhibitors of human cytomegalovirus; HFF cells, HCMV-luciferase reporter, 72 h; hits give low values; activity change, negative = inhibition, % at 57.5 µM; actives 4.5% (n = 410,000); AID 1259415; in the data active = activity change below about -60%; inconclusive = no clear call, values can overlap the other calls; inactive = above about -39%
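Human foreskin fibroblasts infected with luciferase-reporter HCMV at MOI 1 PFU/cell, compounds at two doses. Luciferase measured 72 h post infection; normalized to buffer-only basal and Salinomycin (10uM) controls.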
HCV inhibitor = inhibitors of hepatitis C virus infection; actives 3.4% (n = 340,000); AID 651820; Huh7.5.1 HCVcc-Cre infection, luciferase reporter, 44 h; Potency, µM (highest dose often 41.8 µM), for the others: at the top dose activity change, negative = inhibition, most hits filed as inhibitors; active = well fitted inhibition curve with a large enough effect; inconclusive = small, poorly fitted or top-dose-only effect, or another doubt; inactive = no such curve, though single readings can be large or run the other way; also: potency is read from the fitted curve at half-maximal effect
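A cell-based infection assay in which seeded cells (1,000 per well) receive test compound after 4 h, are inoculated with HCVcc-Cre at approximately 0.5 moi, and are incubated 44 h before luminescence detection.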
* = called active by the depositor; i = inactive; u = inconclusive; x = no result shown; ! = not active in a repeat; [ ] = another dose, or the depositor's remark. % is scaled to controls: 0 for no effect and ±100 for the full control effect.

SMILES	VACV mCherry inh	VACV Venus inh	LASV entry inh	Marburg entry inh	HCMV antiviral	HCV inhibitor
Cn1nc([N+](=O)[O-])c(C(C#N)c2nc3ccccc3n2C)c(Cl)c1=O (centres undefined)	-5.6%	0.5%	1.9%	0.2%	-75.6*	11.1%
CCc1ccccc1NC(=O)Cn1cc(S(=O)(=O)N2CCCC2)c(S(=O)(=O)N2CCCC2)c1	-3.1%	-2.1%	u	x	-2.1	x
C=CCN=c1scc(-c2ccc(F)cc2)n1/N=C/c1ccccn1	-21.2%	-6.2%	u	u	-85.3*	u
Cc1ccc(C(=O)Nc2nnc(SCC(=O)N3CCCc4ccccc43)s2)cc1	i	-6.3%	3.55µM*	u	-19.8	15.2%
COc1nc(N2CCCCCC2)nc(N2CCCCCC2)n1	x	x	15.0%	-9.1%	u	10µM*
Cc1nnc(SCC(=O)N2CCN(C(=O)c3ccco3)CC2)n1C	x	x	x	x	-4.1	13.5%
Cc1nc(N2CCN(Cc3ccccc3)CC2)nc2c1C(=O)CC(C)C2 (centres undefined)	x	x	u	-25.4%	-37.3	-21.7%
CS(=O)(=O)c1ccc(C(=O)OCc2nnc(-c3ccccc3)o2)cc1[N+](=O)[O-]	-16.9%	u	u	3.16µM*	8.1	u
Cc1c(C(=O)NC2CCCCCC2)sc2ncnc(NCC3CCCO3)c12 (centres undefined)	-9.7%	-8.5%	x	x	x	x
OCCN1CCN(CC/C=C2/c3ccccc3CSc3ccccc32)CC1	x	x	x	x	-21.7	u
CC(CCc1ccccc1)NC(=O)COC(=O)c1ccc(S(C)(=O)=O)c([N+](=O)[O-])c1 (centres undefined)	u	u	u	u	-98.5*	u
CSc1ccc(CN(C)C(=O)C2CCN(C(=O)Nc3ccccc3)CC2)cc1	x	x	x	x	-8.3	10µM*
CC(C)(C)C(=O)NC(=S)Nc1cc(C(=O)O)ccc1Cl	-13.2%	-2.7%	14.0%	u	-60.8*	12.5%
Cc1cc(C)cc(NC(=O)COc2cccc3c(=O)n(C)ccc23)c1	-5.8%	-9.6%	-3.8%[46.1 µM]	x	6.2	x
CN(Cc1ccccc1)C(=O)c1ncn(C)c1C(=O)N(C)Cc1ccccc1	-4.3%	-7.5%	x	x	-4.2	-2.2%
Cc1ccc(C(C(=O)NCc2ccco2)N(C(=O)CNC(=O)c2cccs2)c2c(C)cc(C)cc2C)cc1 (centres undefined)	-11.5%	-7.9%	u	u	-78.4*	u
COC(=O)c1cc(S(=O)(=O)N2CCN(c3ccccc3)CC2)c[nH]1	-8.0%	-11.7%	x	x	-5.6	1.4%
COC(=O)c1ccc(C(=O)NCC2Cc3cc(F)cc(-c4cncnc4)c3O2)cc1 (centres undefined)	i	0.0%	x	x	x	x
CCOC(=O)c1c(NC(C)=O)sc2c1CCC(C=O)=C2Sc1ccccc1	u	-19.4%	u	u	108.6	2.82µM*
CC(C)C(=O)Nc1ccc(N2CCN(C(=O)c3cccs3)CC2)cc1	-12.2%	-3.7%	4.4%	13.7%	96.9	17.5%
CCn1cc(C(=O)NCc2ccccc2OC)c(=O)c2cc(S(=O)(=O)N3CCCCC3)ccc21	i	-22.2%	-35.5%[46.1 µM]	u	-76.7*	x
CCN(CC(O)COc1ccc(OCC(O)CN(CC)C2CCCCC2)cc1)C1CCCCC1 (centres undefined)	u	-17.1%	u	u	-21.7	5.01µM*
CN(c1ccccc1)S(=O)(=O)c1ccc(C(=O)NCc2ccc(F)cc2)cc1	x	x	x	x	19.2	-20.2%
CCOc1ccc(-n2c(SCc3ccccc3)nc3c([nH]c4ccccc43)c2=O)cc1	-17.0%	-9.9%	-3.2%[46.1 µM]	x	-24.9	x
O=c1c2cc3c(cc2[nH]c(=S)n1C1CCN(Cc2ccccc2)CC1)OCO3	i	-1.2%	21.3%[46.1 µM]	u	-33.0	12.6µM*
SMILES	VACV mCherry inh	VACV Venus inh	LASV entry inh	Marburg entry inh	HCMV antiviral	HCV inhibitor
c1ccc2c(-c3ccncc3)c[nH]c2c1	-20.8%	6.8%	-4.8%	-29.7%	-18.3	7.94µM*
CC(C)Oc1ccc(Br)cc1/C=N\NC(N)=S	5.62µM*	7.94µM*	u	u	u	u
CCOC(=O)c1c(C)c2c(=O)[nH]cnc2n1-c1ccccc1	x	x	x	x	-62.1*	-29.8%
COc1ccc(CCNc2nc(SCc3cccc(Cl)c3)nc3ccccc23)cc1OC	-26.9%	u	12.6%[46.1 µM]	x	65.3	x
Cc1cc(=O)n2nc(N3CCC(C(=O)N4CCN(c5ccccc5)CC4)CC3)sc2n1	-10.9%	-5.0%	5.7%[46.1 µM]	u	-31.1	-11.0%
Cc1cc(C)nc(S[C@H]2C[C@@H](C(=O)N3CCN(c4ccccc4F)CC3)N(Cc3ccccc3C(F)(F)F)C2)n1	-1.3%	-3.6%	x	x	x	x
O=[N+]([O-])c1ccc(NC(c2ccccc2)c2ccc3cccnc3c2O)cc1 (centres undefined)	u	u	u	1.41µM*	-97.5*	u
COc1c2c(cc3c1OCO3)C13C=CC(OC)CC1N(C2)CC3O (centres undefined)	-12.8%	-16.6%	x	x	x	x
CCOC(=O)N/N=C1\C[C@@H](O)[C@@H](O)[C@@H]2[C@@H]3C(=O)N(Cc4ccc5c(c4)OCO5)C(=O)[C@@H]3CC[C@H]12	x	x	x	-1.5%[14.2 µM]	x	x
Cc1ccc2oc(C(=O)Nc3cccc(-c4nc5ccccc5s4)c3)c(C)c2c1	-11.2%	4.2%	19.2%[46.1 µM]	-3.7%[46.1 µM]	63.6	x
COc1cc(C2NCC(c3ccc(Cl)cc3Cl)c3c2[nH]c2ccccc32)cc(OC)c1OC (centres undefined)	-25.1%	-19.7%	u	15.8µM*	u	u
COc1ccccc1N(C)S(=O)(=O)c1ccc(C(=O)Nc2cccc(S(=O)(=O)N3CCOCC3)c2)cc1	x	x	x	x	u	10µM*
Cc1cccnc1-c1cccc2c1OC(CNC(=O)C(=O)c1ccccc1)C2 (centres undefined)	-14.2%	-12.7%	x	x	x	x
COc1ccccc1N1CCN(C(=O)CCc2nnc3n(C)c(=O)c4sccc4n23)CC1	-28.8%	u	5.3%[46.1 µM]	3.1%[46.1 µM]	-2.6	x
O=C(CCS(=O)(=O)c1ccccc1)Nc1ccc(-c2nc3ccccc3s2)cc1	-16.9%	-5.3%	u	14.1µM*	-20.7	u
OC(CNc1ccccc1)COc1ccc(OCC(O)CNc2ccccc2)cc1 (centres undefined)	x	11.2µM*	u	11.2µM*	u	u
COc1ccc(Cn2c(=O)oc3ccc(C)cc32)cc1OC	x	x	u	u	-94.5*	14.1µM*
O=C(CCS(=O)(=O)c1ccc(F)cc1)Nc1nc(-c2ccccn2)cs1	x	x	x	x	-106.5*	-1.0%
O=C(Nc1nc2ccccc2n1CCN1CCOCC1)c1ccc(COc2ccccc2Br)o1	u	-26.9%	u	u	u	10µM*
Cc1ccc(NC(=O)c2sc(-n3nc(C)c(CCC(C)C)c3C)nc2C)cc1C	-2.8%	-11.1%	0.0%[46.1 µM]	1.2%[46.1 µM]	5.0	x
Cc1ccnc2c1ccc1c(C)ccnc12	x	x	x	x	x	5.62µM*
CC(C)Cn1c(N)c(C(=O)COC(=O)c2c(F)cccc2F)c(=O)n(C)c1=O	x	x	x	x	-30.2	-29.5%
